# Screening results (PubChem)
# CCT modulator – High-Throughput Screening for Modulators of Cytosolic Chaperonin Activity; purified chaperonin ATPase assay, HTRF ADP detection, 30 min; activity change, % (concentration not given with the values), hits read low; actives 0.3% (n = 360,000); AID 651819, 2012; in the data active = activity change below about -30%; also: % is scaled to controls: 0 for no effect and ±100 for the full control effect
#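 TRiC (40 or 20 nM final, by batch activity) in 30 mM Tris pH 7.4, 100 mM KCl, 5 mM MgCl2, 1 mM DTT was treated with compound at 76 uM single dose, then 10 uM ATP, 30 min at 37 °C. ADP was read by HTRF Transcreener.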
# ERG-DNA inh – qHTS for Small Molecule Inhibitors of the ERG Ets/DNA interaction; fluorescence polarization, His-ERG Ets domain / labelled DNA; actives 0.028% (n = 370,000); Potency, µM (top dose mostly 76.9 µM), without a hit: at the top dose FP activity, negative = inhibition, most hits filed as inhibitors; Transcriptional regulator ERG (Homo sapiens), P11308; active = well fitted inhibition curve with a large enough effect in the polarisation, with a control signal flat; inconclusive = small, poorly fitted or top-dose-only effect, or effect the other way, or a change in a side signal; inactive = no such curve, though single readings can be large or run the other way; the % refers to the polarisation;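 also: polarization taken with two DNA probes labelled with fluorescein and Texas red; potency is read from the fitted curve at half-maximal effect; % of control where 0% means no effect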
#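 His-tagged ERG Ets domain (1 uM in the protein solution; 300mM KCl, 50mM Tris-HCl, 1mM EDTA, 1mM DTT, pH 7.5) received compound, then a probe mix of 5 nM fluorescein-DNA and 100nM Texas-615-DNA. Fluorescence polarization was read for both dyes.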
# Anesthetic bind – qHTS Assay for Identification of Novel General Anesthetics; actives 0.074% (n = 350,000); apoferritin/1-aminoanthracene competitive binding, fluorescence; Ferritin light chain (Equus caballus), P02791; AID 485281, 2010; Potency, µM (series often up to 77.5 µM), without a hit: at the top dose activity change, negative = displacement, actives largely listed as inhibitors; also: potency is read from the fitted curve at half-maximal effect; % is scaled to controls: 0 for no effect and ±100 for the full control effect; nearly all actives have a fitted effect of over 20% in size
# Target sequence (P02791 2-175 limits assumed): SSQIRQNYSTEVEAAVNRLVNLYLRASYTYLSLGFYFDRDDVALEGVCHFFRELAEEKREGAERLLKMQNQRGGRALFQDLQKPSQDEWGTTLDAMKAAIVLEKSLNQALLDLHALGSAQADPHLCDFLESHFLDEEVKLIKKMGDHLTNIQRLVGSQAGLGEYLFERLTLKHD
#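 Concentration-response curves derived by four-parameter Hill fitting of normalized fluorescence, where compounds displaced 1-AMA from 10 uM horse apoferritin following a brief 10 min room-temperature incubation; propofol titration acted as positive control.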
# MmCpn inh – Inhibitors of TCP-1 ring complex (TRiC) of Methanococcus maripaludis (MmCpn): qHTS; Chaperonin Mm-Cpn (Methanococcus maripaludis); AID 504842, 2011; actives 0.031% (n = 330,000); Potency, µM (titrated, usually from 76.9 µM), for the others: top-dose activity, negative = inhibition, actives largely listed as inhibitors; purified Mm-Cpn ATPase, ADP Transcreener TR-FRET; also: potency is read from the fitted curve at half-maximal effect; % is scaled to controls: 0 for no effect and ±100 for the full control effect; nearly all actives have a fitted effect of over 80% in size
#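 Purified archaeal chaperonin (25 nM final) was preincubated with compound for 10 min at 37°C, then ATP (10 uM final) was added for 30 min at 37°C in Tris pH 7.4/KCl/MgCl2/DTT buffer. ADP was quantified by HTRF Transcreener TR-FRET.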
# * hit, by the source's call; ? = inconclusive; . = not tested or not shown; [ ] = another dose, or the depositor's remark. An excerpt weighted towards active compounds, which were near 0.39% of everything screened. Unless noted, calls follow the shape of the dose curve; as a rule, active = well fitted curve in the direction sought with a large enough effect; inconclusive = small, poorly fitted or top-dose-only effect, or another doubt; inactive = no such curve, though single readings can be large; an effect the other way counts as inactive or inconclusive.
SMILES,CCT modulator,ERG-DNA inh,Anesthetic bind,MmCpn inh
O=C(Cc1ccc(S(=O)(=O)N2CCOCC2)s1)N1CCN(c2cccc(C(F)(F)F)c2)CC1,0.5,3.0%,-18.7%,-4.1%
COc1ccc(-c2nc3cc(C(C)C)ccc3o2)cc1NC(=O)c1ccccc1[N+](=O)[O-],.,0.1%,-13.5%,.
COc1cc(C2CC(=O)Nc3ccc4ccccc4c32)ccc1OC(=O)C(C)C (configuration not stated),.,0.1%,?,.
CCC1C(=O)C(CC)C(c2ccccc2)NC1c1ccccc1 (configuration not stated),-49.8*,0.9%,-7.9%,0.1%
COc1cc(C(C)=O)ccc1OCC(=O)Nc1ccc(Cl)c(S(=O)(=O)N2CCOCC2)c1,-98.1*,-11.1%,.,-9.3%
COc1cc2sc(-c3ccc(S(C)(=O)=O)cc3)c(C(=O)NCc3ccc(C)o3)c2cc1OC,-0.3,-1.5%,.,50.1µM*
C#CCOCCOCCOCCNc1nc(N2CCOCC2)nc(N2CCN(C(=O)[C@H](CCC(=O)O)n3cc(C(N)[C@H](C)CC)nn3)CC2)n1 (some centres not stated),0.7,2.1%,-0.1%,.
COc1cc(COC(=O)c2cnc(C)cn2)c(OC)cc1Br,-51.6*,-1.2%,0.4%,-0.8%
N#Cc1ccc(NCCNCC(=O)N2N=CCC2C#N)nc1 (configuration not stated),.,.,-4.5%,.
CC(=O)NC(=S)Nc1sc2c(c1C#N)CCCCC2,-30.8*,-5.1%,-2.6%,2.1%
CN(C)c1ccc(-c2nccc(NCCN3CCOCC3)n2)cc1,.,.,0.6%,.
COCCNc1nc2cc(-c3ccc(F)cc3)sc2c(=O)n1C,0.9,.,.,.
COCCNC(=O)CN1C(=O)NC2(CCCc3cc(OC)ccc32)C1=O (configuration not stated),-36.0*,-2.6%,-6.2%,-2.1%
Cc1nc(-c2ccc(Cl)cc2)sc1CCNC(=O)c1cccs1,.,5.9%,-7.4%,.
CC(=O)c1ccc(OCCCC(=O)Nc2ccc(Cl)c(S(=O)(=O)N3CCOCC3)c2)cc1,-3.7,-8.4%,.,.
O=C(/C=C/c1ccc(O)c(O)c1)c1ccc(O[C@@H]2O[C@H](CO)[C@@H](O)[C@H](O)[C@H]2O)c(O)c1O,.,.,-5.9%,.
Cc1cc(I)ccc1Nc1c(C(=O)NOCC2CC2)cc(F)c(F)c1F,.,.,-13.4%,.
COc1ccccc1C(=O)COC(=O)c1cnc(C)cn1,-3.1,-3.7%,.,0.8%
COCCCN1C(=O)C(=O)/C(=C(/O)c2ccc(S(=O)(=O)N3CCCCC3)cc2)C1c1ccc(O)c(OC)c1 (configuration not stated),-2.0,0.3%,-2.2%,-0.7%
Cc1c(C(=O)NCCN(C)C)sc2nc3n(c(=O)c12)CCC3,.,-0.3%,-13.8%,.
CC(=O)NC1=C(NC2CCS(=O)(=O)C2)C(=O)c2ccccc2C1=O (configuration not stated),-44.2*,-4.2%,-8.5%,-0.3%
O=C(O)CCNc1ccc(NCCC(=O)O)c2c1C(=O)c1ccccc1C2=O,0.1,-15.0%,-8.3%,44.7µM*
COc1ccc([C@]23Cc4cc(OC)c(OC)cc4C(O2)C2=C(CCCC2=O)O3)cc1,.,.,?,-1.4%[15.4 µM]
Oc1ccc2ccccc2c1CNc1ccc2ccccc2c1,-37.0*,3.0%,.,.
CC(C)Cc1nnc(NC(=O)c2cccc(S(=O)(=O)N3CCN(C)CC3)c2)s1,-1.3,-2.1%,.,-1.5%
SMILES,CCT modulator,ERG-DNA inh,Anesthetic bind,MmCpn inh
O=C(C[C@H]1C(=O)N(C2CCCCC2)C[C@@H]1c1ccccc1)Nc1ccc(Br)cc1,-53.0*,.,.,.
Cc1ccc(NC(=O)COC(=O)c2ccc(NC(=O)CC#N)cc2)cc1S(=O)(=O)N1CCOCC1,-1.0,-0.5%,.,31.6µM*
CCOC(=O)c1ccccc1NC(=O)c1cncc(Br)c1,-37.3*,4.8%,19.3%,-17.7%
O=C(Cl)COCc1ccccc1,.,.,-12.2%,.
Cc1ccc2nc(-c3cccnc3SCC(=O)N3c4ccccc4CC3C)[nH]c2c1 (configuration not stated),0.9,8.2%,-4.7%,50.1µM*
Cc1ccc(-n2nc3c(=O)n(CC(=O)NCCC4=CCCCC4)nc(C)c3c2C)cc1,-77.6*,-3.8%,-17.7%,0.7%
COc1cc(CNC(C)c2ccccc2)cc(Br)c1OCc1ccccc1 (configuration not stated),-1.5,4.0%,4.9%,-2.7%
CC(C)(C)OC(=O)N1CCC(c2c(C(=O)N3CCN(c4ccccn4)CC3)cnn2-c2ccccc2Cl)CC1,.,1.0%,-7.0%,.
